# From PubChem BioAssay AID504374 (National Center for Advancing Translational Sciences (NCATS), 2011)
# Among all 1,500 compounds or so, about 100 (6.7%) were called active. About 7% were inconclusive and are not listed. Calls follow the shape of the dose curve; as a rule, active = well fitted inhibition curve with a large enough effect; inconclusive = small, poorly fitted or top-dose-only effect, or effect the other way; inactive = flat fitted curve, though single readings scatter. Shown is part of a subset that was picked to be rich in actives.
# Target: Runt-related transcription factor 1 (Homo sapiens) + Core-binding factor subunit beta (Homo sapiens) (UniProt Q01196+Q13951)
# Experiment: qHTS Assay for Compounds Blocking the Interaction Between CBF-beta and RUNX1 for the Treatment of Acute Myeloid Leukemia: Hit Validation; also: nearly all actives have a fitted effect of over 60% in size
# Conditions: AlphaScreen CBFb-His/RUNX1-biotin binding; series mostly up to 59.8 µM; activity, negative = inhibition: at the top concentration
# Text: NIH Chemical Genomics Center [NCGC]
# NIH Molecular Libraries Probe Production centers Network [MLPCN]
# Assay Submitter (PI): Paul Liu
# Core Binding Factor (CBF) abnormalities are associated with 20-25% of all acute myeloid leukemias (AML), of which 5-10% are further sub classified as acute myelomonocytic leukemia with eosinophilia, also known as M4Eo in the FAB classification scheme. This subtype of leukemia is usually associated with chromosome 16 inversion (p13:q22). Chromosome 16 inversion results in formation of the fusion oncogene CBFB-MYH11, which encodes the fusion protein CBF-beta-SMMHC.
# It has been hypothesized that the interference of CBF-beta and RUNX1 binding could have therapeutic implications for patients with CBF mediated leukemias. We developed a CBF-beta and RUNX1 binding assay in AlphaScreenTM format and optimized it for high throughput screening to search for inhibitors. The goal of this project is to screen MLPCN's compound collection (MLSMR) for identifying the inhibitors of the interaction between CBF-beta and RUNX1 proteins as research probes. If these probes work well in the animal models, the ultimate goal of this project is to development a new drug treatment for this disease.
# This assay can not be used to assess how apparent inhibitors interfere with protein binding, and whether inhibitors specifically bind to either protein. Disruption of this protein-protein interaction, through any mechanism, is the intended target activity.
# The present data set was run to confirm the activity of hits from the primary screen.
# NCGC Assay Protocol Summary:
# Step, Parameter, Description
# (1) Reagent, 3 uL CBFb-His/RUNX1-biotin mix incubated together for 20 minutes at room temperature (30 nM each)
# (2) Compound or control, 23 nL compound stock solution
# (3) Incubation, 15 minutes at Room temperature
# (4) Reagent, 1 uL 50 ng each of beads (Nickel beads and streptavidin beads)
# (5) Incubation, 90 minutes at Room temperature
# (6) Detection, Excitation=365 nm Emission=440 nm, Envision reader in AlphaScreenTM mode
# Keywords: MLSMR, MLPCN, NIH Roadmap, qHTS, NCGC, Core binding factor, CBF, CBF-beta, Acute myeloid leukemia
# % is scaled to controls: 0 for no effect and ±100 for the full control effect; potency is read from the fitted curve at half-maximal effect.
# Sequence of Runt-related transcription factor 1 (Homo sapiens) + Core-binding factor subunit beta (Homo sapiens) (Q01196 whole entry, looked up): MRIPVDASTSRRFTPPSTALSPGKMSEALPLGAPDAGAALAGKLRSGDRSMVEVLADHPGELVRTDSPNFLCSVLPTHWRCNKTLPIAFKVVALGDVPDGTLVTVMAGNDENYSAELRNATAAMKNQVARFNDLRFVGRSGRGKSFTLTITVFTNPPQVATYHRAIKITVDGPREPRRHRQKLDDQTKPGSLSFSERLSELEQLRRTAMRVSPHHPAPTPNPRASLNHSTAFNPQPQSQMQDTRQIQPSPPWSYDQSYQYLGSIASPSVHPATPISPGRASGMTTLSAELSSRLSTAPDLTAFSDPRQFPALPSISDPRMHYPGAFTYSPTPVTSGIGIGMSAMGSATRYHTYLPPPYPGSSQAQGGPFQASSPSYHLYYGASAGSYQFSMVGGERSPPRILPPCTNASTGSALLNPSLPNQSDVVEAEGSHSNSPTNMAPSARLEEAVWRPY
# Sequence of Runt-related transcription factor 1 (Homo sapiens) + Core-binding factor subunit beta (Homo sapiens) (Q13951 whole entry, looked up): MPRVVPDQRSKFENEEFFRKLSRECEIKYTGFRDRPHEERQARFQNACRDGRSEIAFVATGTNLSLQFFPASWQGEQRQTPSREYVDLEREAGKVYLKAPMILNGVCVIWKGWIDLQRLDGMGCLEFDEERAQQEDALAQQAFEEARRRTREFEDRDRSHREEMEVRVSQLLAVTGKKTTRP
Structure (SMILES),Potency,"activity, negative = inhibition"
Cc1nc(SCc2c(Cl)cccc2Cl)nc(OC(=O)N(C)C)c1C,–,2.29% (inactive)
CCCCc1ccc(C(=O)O)nc1,6310 nM (active),–
CCOC(=O)[C@]1(C#N)[C@@H]2C=CC(C(N)=O)=CN2[C@@H](C(N)=O)[C@@H]1c1ccc(F)cc1,–,-22% (inactive)
CCCCn1c(O)c(C(CC)=NCCCn2ccnc2)c(=O)[nH]c1=O,–,-3.48% (inactive)
CN1CCN(c2nc(N)cc(=O)[nH]2)CC1,–,-5.72% (inactive)
Cc1onc(-c2c(Cl)cccc2Cl)c1C(=O)Nc1ccc2c(C(F)(F)F)cc(=O)oc2c1,–,-2.82% (inactive)
CCCCCCn1c(O)c(C=Nc2ccccc2N2CCOCC2)c(=O)[nH]c1=S,–,0.654% (inactive)
O=c1c2ccccc2nc(Cc2cccc([N+](=O)[O-])c2)n1-c1ccc(O)cc1,–,-8.58% (inactive)
CC(C)OP(=O)(Oc1ccc(C(O)C(Cl)(Cl)Cl)cc1)OC(C)C (stereo unspecified),–,-0.79% (inactive)
CN(N=O)c1cc(O)ccc1O,–,1.25% (inactive)
COCc1cc(OC(=O)N(C)C)nc(-c2ccccc2)n1,–,0.677% (inactive)
CCOP(=O)(Cc1cc(C(C)=O)c(C)o1)OCC,–,-7.07% (inactive)
CC[n+]1c(-c2ccccc2)c2cc(N)ccc2c2ccc(N)cc21,499 nM (active),–
O=C(OCC1O[C@@H](OC(=O)c2cc(O)c(O)c(O)c2)[C@@H](OC(=O)c2cc(O)c(O)c(O)c2)[C@@H](OC(=O)c2cc(O)c(O)c(O)c2)[C@@H]1OC(=O)c1cc(O)c(O)c(O)c1)c1cc(O)c(O)c(O)c1 (stereo partly specified),63.1 nM (active),–
CCC1(C(=O)c2ccc(C)cc2)C2c3ccccc3OC(=O)C21C(=O)O (stereo unspecified),–,95.8% (inactive)
O=c1[nH]c(=S)[nH]c(O)c1/C=N/N1CCOCC1,–,0.395% (inactive)
C=CCn1c(O)c(C(C)=Nc2ccc3c(c2)CCC3)c(=O)[nH]c1=O,–,-1.69% (inactive)
O=C(O)COc1ccccc1/C=C1\C(=O)NC(=O)N(CCC2=CCCCC2)C1=O,–,-8.15% (inactive)
CN(N=O)c1ccc(O)c(O)c1,1260 nM (active),–
CCCCCCn1c(O)c(/C=N/N2CCCCCC2)c(=O)[nH]c1=O,–,-0.075% (inactive)
CCCCNC(=O)Oc1c(Br)cc2sc(=O)oc2c1Br,6120 nM (active),–
CCn1c(O)c(C=NCCN2CCOCC2)c(=O)[nH]c1=S,–,6.3% (inactive)
CC1CN=C(Nc2ccc(F)c(Cl)c2)S1 (stereo unspecified),–,-8.96% (inactive)

Structure (SMILES),Potency,"activity, negative = inhibition"
CCCCn1c(O)c(/C=C2/C=CC=N2)c(=O)[nH]c1=O,–,-6.78% (inactive)
COc1cc(CN=Cc2c(O)n(C(C)(C)C)c(=O)[nH]c2=O)cc(OC)c1,–,1.63% (inactive)
CCN1CCN(c2nc([N+](=O)[O-])nn2C)CC1,–,-0.501% (inactive)
O=C1C=CC(=O)c2c(O)cccc21,4470 nM (active),–
COCc1cc(OC(=O)N(C)C)nc(-c2ccc(C)c(Cl)c2)n1,–,-1.64% (inactive)
N=Cc1c(O)n(-c2ccccc2)c(=O)n(-c2ccccc2)c1=O,–,-3.79% (inactive)
O=C(O)CCCCC1SCC2NC(=O)NC21 (stereo unspecified),56.2 nM (active),–
CC(=O)CC(c1ccccc1[N+](=O)[O-])c1c(O)c2ccccc2oc1=O (stereo unspecified),–,-0.958% (inactive)
O=c1[nH]c(=S)n(-c2ccc(F)cc2)c(O)c1/C=N/N1CCOCC1,–,1.42% (inactive)
CC[N+](C)(CC)CCC[n+]1c(-c2ccccc2)c2cc(N)ccc2c2ccc(N)cc21,1120 nM (active),–
Cc1cccc(-n2c(O)c(/C=N/Nc3nc4c(c(=O)n(C)c(=O)n4C)n3C)c(=O)[nH]c2=S)c1,891 nM (active),–
CCN1CCc2ccccc2C1,–,-0.241% (inactive)
O=C1/C(=C\c2cccnc2)N2CCC1CC2,–,-7.07% (inactive)
Clc1ccccc1CN1CCN(c2cccc3[nH]ccc23)CC1,–,-13.4% (inactive)
Cn1c(O)c(C=NCCN2CCN(C(=O)Nc3ccccc3)CC2)c(=O)n(C)c1=O,–,-4.64% (inactive)
Cn1c(O)c(/C=N/N2CCOCC2)c(=O)[nH]c1=S,–,21.1% (inactive)
CC(=O)Nc1ccc([As](=O)(O)c2ccc([N+](=O)[O-])cc2)cc1,–,-7.13% (inactive)
Cc1cc(OC(=O)N(C)C)nc(-c2ccc(C)c(Cl)c2)n1,–,-1.54% (inactive)
Cc1cccc(N2C(=O)NC(=O)/C(=C\c3ccc(N4CCOCC4)cc3)C2=O)c1,–,-4.52% (inactive)
CNC(=O)Oc1ccc(N(C)C)cc1C(C)C,–,5.1% (inactive)
CC(C)(C)n1cc(C(=O)c2ccccc2)cc1-c1ccccc1,–,-0.565% (inactive)
O=c1[nH]c(=S)[nH]c(O)c1N=Nc1cccc(S(=O)(=O)N2CCOCC2)c1,–,1.13% (inactive)
CCC(=NCc1cc(OC)cc(OC)c1)c1c(O)n(C2CCCCC2)c(=O)[nH]c1=O,–,9.95% (inactive)
